Screening results: PubChem, several laboratories
An excerpt weighted towards active compounds, which were near 2.2% of everything screened.
GC-B act: GC-B (human) receptor activation. 370,000 tested, 0.11% active. HEK293-GC-B cells, CNP EC30, cGMP TR-FRET; 0% at EC30 CNP, 100% saturating CNP. AID 1920062. activation, % at 10 µM;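 active = activation at 10 µM reaching about 35% in either raw or pattern-adjusted values, limit read from the data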
PLCb3 inh: blocks human PLC-beta3 enzyme activity | Q01970 | 370,000 tested, 0.18% active | inhibition, % at 12.2 µM | Purified PLC-beta3, fluorogenic substrate, fluorescence | AID 720704; in the data active = inhibition above about 11%
NPR1 activator: GC-A (human) enzyme activation; P16066; HEK293 GC-A cells, cGMP TR-FRET, EC30 ANP; 0% at EC30 ANP, 100% saturating ANP; activation, % at 10 µM; 370,000 tested, 0.14% active; AID 1671463; in the data active = activation above about 40%
Rce1 inhib: inhibitors of yeast Ras-converting enzyme; yeast membranes, quenched prenylated peptide cleavage fluorescence; calls only; AID 2563; 290,000 tested, 0.27% active; Q03530;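 active = fall in fluorescence gain of 50% or more versus controls, with final raw signal at or below 3038400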
PfM18AAP inh: PfM18AAP enzyme inhibition | inhibition, % at 7.35 µM | 290,000 tested, 1.2% active | recombinant PfM18AAP, H-Glu-NHMec fluorogenic cleavage;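 active = inhibition above the campaign mean inhibition over all tested compounds plus 3 SD, cut at about 28% in these data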
PLC-gamma1 inh: blocks human PLC-gamma1 enzyme activity; purified PLC-gamma1, fluorogenic substrate, fluorescence; inhibition, % at 12.2 µM; 370,000 tested, 0.84% active; AID 720700
PLCg1 ctr: counter-screen for PLC-beta3 inhibitors: inhibitors of human PLC-gamma1 | shares compounds with PLC-gamma1 inh | purified PLC-gamma1, fluorogenic substrate, fluorescence | inhibition, % at 12.3 µM | 3,300 tested, 3.1% active | AID 743258
PLCbeta3 conf: human PLC-beta3 inhibition, confirmation | shares compounds with PLC-gamma1 inh | purified PLC-beta3, fluorogenic substrate fluorescence | inhibition, % at 12.3 µM | 3,300 tested, 1% active; in the data active = inhibition above about 11%
A number is an active result. Rule as the data show it, unless noted: active = inhibition above about 9.5%; inactive = the rest.

Results for Cc1ccccc1NCC(=O)N/N=C/c1ccc[nH]1 ?
GC-B act: inactive; PLCb3 inh: inactive; NPR1 activator: inactive; PLC-gamma1 inh: inactive

How did O=C(NCCc1ccccc1)OCc1cn(Cc2ccc(F)c(F)c2)nn1 do in these assays?
GC-B act: inactive; PLCb3 inh: inactive; NPR1 activator: inactive; PLC-gamma1 inh: inactive

Results for Cc1ccc(CNC(=O)O[C@H]2CC[C@@]34CCCN3C(=O)CCC[C@H]4C2)cc1 ?
GC-B act: inactive; PLCb3 inh: inactive; NPR1 activator: inactive; PLC-gamma1 inh: inactive

Results for Cc1ccc(C(NC(=O)c2cccc(S(=O)(=O)N3CCN(C)CC3)c2)c2ccccc2)cc1 (stereo not drawn) ?
GC-B act: inactive; PLCb3 inh: inactive; NPR1 activator: inactive; PLC-gamma1 inh: 10; PLCg1 ctr: inactive; PLCbeta3 conf: inactive

What do the screens show for `O=C(O/N=C1\CCCc2ccccc21)c1cccc(Cl)c1`?
GC-B act: inactive; PLCb3 inh: 11; NPR1 activator: inactive; Rce1 inhib: inactive; PfM18AAP inh: inactive; PLC-gamma1 inh: 9.6; PLCg1 ctr: inactive; PLCbeta3 conf: inactive

How did COc1ccc(CNC(=O)C2CCC(CNS(=O)(=O)c3ccc(C)cc3)CC2)cc1 (stereo not drawn) do in these assays?
GC-B act: inactive; PLCb3 inh: inactive; NPR1 activator: inactive; Rce1 inhib: inactive; PfM18AAP inh: inactive; PLC-gamma1 inh: 10; PLCg1 ctr: inactive; PLCbeta3 conf: inactive

Results for O=C(NCCNC(=O)c1cc(OCC(F)(F)F)ccc1OCC(F)(F)F)Nc1ccc(OC(F)(F)F)cc1 ?
GC-B act: inactive; PLCb3 inh: inactive; NPR1 activator: inactive; Rce1 inhib: inactive; PfM18AAP inh: inactive; PLC-gamma1 inh: 12; PLCg1 ctr: inactive; PLCbeta3 conf: inactive

How did OCCN(Cc1ccccc1)CC(O)COc1ccc(-c2ccccc2)cc1 (stereo not drawn) do in these assays?
GC-B act: inactive; PLCb3 inh: inactive; NPR1 activator: inactive; PfM18AAP inh: inactive; PLC-gamma1 inh: 13; PLCg1 ctr: inactive; PLCbeta3 conf: inactive

How did C=CCn1c(SCC(=O)c2ccc(O)c(O)c2)nnc1-c1cccc(C)c1 do in these assays?
GC-B act: inactive; PLCb3 inh: inactive; NPR1 activator: inactive; PLC-gamma1 inh: inactive

Results for COC(=O)[C@]12C[C@H](CC(=O)N3CCN(C(=O)c4ccco4)CC3)C(=O)N(CCc3ccc(OC)c(OC)c3)C1=C[C@H](COCc1ccccc1)O[C@@H]2C ?
GC-B act: inactive; PLCb3 inh: inactive; NPR1 activator: inactive; PLC-gamma1 inh: inactive

How did COc1ccc(S[C@]2(C(=O)N3CCN(c4ncccn4)CC3)CC(=O)N(c3ccc(OC)cc3)[C@@H]2c2ccc(OC)cc2)cc1 do in these assays?
GC-B act: inactive; PLCb3 inh: inactive; NPR1 activator: inactive; PLC-gamma1 inh: inactive

How did Cc1noc(C)c1-c1nnc(-c2ccc(C(F)(F)F)cc2)o1 do in these assays?
GC-B act: inactive; PLCb3 inh: inactive; NPR1 activator: inactive; Rce1 inhib: inactive; PfM18AAP inh: inactive; PLC-gamma1 inh: 10; PLCg1 ctr: inactive; PLCbeta3 conf: inactive

What do the screens show for `CCOc1ccc(N(CC(=O)Nc2c(C)n(C)n(-c3ccccc3)c2=O)S(=O)(=O)c2ccc(C(C)(C)C)cc2)cc1`?
GC-B act: inactive; PLCb3 inh: inactive; NPR1 activator: inactive; PLC-gamma1 inh: inactive

Results for Cc1ccc(C(C[N+](=O)[O-])c2c(N)n(C)c(=O)n(C)c2=O)cc1 (stereo not drawn) ?
GC-B act: inactive; PLCb3 inh: inactive; NPR1 activator: inactive; Rce1 inhib: inactive; PfM18AAP inh: inactive; PLC-gamma1 inh: inactive

How did COC(=O)/C=C(\C)NC(=O)c1ccccc1Cl do in these assays?
GC-B act: inactive; PLCb3 inh: 10.9; NPR1 activator: inactive; Rce1 inhib: inactive; PfM18AAP inh: inactive; PLC-gamma1 inh: inactive; PLCg1 ctr: inactive; PLCbeta3 conf: inactive

How did COc1ccc(NS(=O)(=O)c2ccc(S(=O)(=O)N3CCCC3)cc2)cc1Cl do in these assays?
GC-B act: inactive; PLCb3 inh: inactive; NPR1 activator: inactive; Rce1 inhib: inactive; PfM18AAP inh: inactive; PLC-gamma1 inh: 15; PLCg1 ctr: inactive; PLCbeta3 conf: inactive

Results for COc1ccc(CNC(=O)C[C@H]2C(=O)N(Cc3ccc(OC)cc3)C[C@@H]2Cc2ccccc2)cc1 ?
GC-B act: inactive; PLCb3 inh: inactive; NPR1 activator: inactive; Rce1 inhib: inactive; PfM18AAP inh: inactive; PLC-gamma1 inh: 11; PLCg1 ctr: inactive; PLCbeta3 conf: inactive

Results for CCC[C@H]1[C@@H](NC(=O)c2ccc(OC)cc2)CC[C@@]23CCCN2C(=O)CCC[C@@H]13 ?
GC-B act: inactive; PLCb3 inh: inactive; NPR1 activator: inactive; PLC-gamma1 inh: inactive

Results for Cc1ccc(-n2c(Cc3cccs3)nnc2SCc2ccc([N+](=O)[O-])cc2)cc1 ?
GC-B act: inactive; PLCb3 inh: inactive; NPR1 activator: inactive; PLC-gamma1 inh: inactive

Results for C[C@H]1CCC[C@@H](O)CC(=O)c2c(O)cc(O)cc2CC(=O)O1 ?
GC-B act: inactive; PLCb3 inh: inactive; NPR1 activator: inactive; PLC-gamma1 inh: inactive

How did N#Cc1cc(-c2ccccc2)nnc1Oc1ccccc1 do in these assays?
GC-B act: inactive; PLCb3 inh: inactive; NPR1 activator: inactive; Rce1 inhib: inactive; PfM18AAP inh: inactive; PLC-gamma1 inh: 13; PLCg1 ctr: inactive; PLCbeta3 conf: inactive

What do the screens show for `O=C1NC(c2ccccc2)=NC1(NS(=O)(=O)c1ccccc1)C(F)(F)F` (stereo not drawn)?
GC-B act: inactive; PLCb3 inh: 11; NPR1 activator: inactive; Rce1 inhib: inactive; PfM18AAP inh: inactive; PLC-gamma1 inh: inactive; PLCg1 ctr: inactive; PLCbeta3 conf: inactive

How did O=[N+]([O-])c1ccc(Nc2ccccc2O)c([N+](=O)[O-])c1 do in these assays?
GC-B act: inactive; PLCb3 inh: inactive; NPR1 activator: inactive; PLC-gamma1 inh: 9.5; PLCg1 ctr: inactive; PLCbeta3 conf: inactive

How did CCN(CC)C(=O)c1nc[nH]c1C(=O)N(CC)CC do in these assays?
GC-B act: inactive; PLCb3 inh: inactive; NPR1 activator: inactive; PLC-gamma1 inh: 13.7; PLCg1 ctr: inactive; PLCbeta3 conf: inactive

How did COc1cc2c(cc1OC)C(C)N(C(=O)[C@@H](NC(=O)c1ccccc1)C(C)C)CC2 (stereo partly drawn) do in these assays?
GC-B act: inactive; PLCb3 inh: inactive; NPR1 activator: inactive; Rce1 inhib: inactive; PfM18AAP inh: inactive; PLC-gamma1 inh: inactive

Results for Cc1nnc(SCCC#N)n(CCC#N)c1=O ?
GC-B act: inactive; PLCb3 inh: inactive; NPR1 activator: inactive; Rce1 inhib: inactive; PfM18AAP inh: inactive; PLC-gamma1 inh: inactive

How did Clc1ccc(CSc2nnc(-c3cccs3)o2)cc1Cl do in these assays?
GC-B act: inactive; PLCb3 inh: inactive; NPR1 activator: inactive; PLC-gamma1 inh: inactive
